PMC5349851, “Combinatorial bZIP dimers display complex DNA-binding specificity landscapes”

Experiments:
Assay in all cases: SELEX-seq (CSI, HT-SELEX, round 3); SELEX-seq: 1x PBS (10 mM phosphate, 137 mM NaCl, 2.7 mM KCl) pH 7.6, 2.5 mM DTT, 50 ng/ul poly dI-dC, 0.1% BSA, 50 nM biotinylated bZIP (1:3 with partner for heterodimers), 100 nM library, room temperature, 1 h, 3 rounds; high values mean tight binding
Conditions in all cases: protein: recombinant;recombinant; copies: 1;1; dsDNA, one strand shown
ATF5;BATF2 = molecular target: T1, ATF5;BATF2 (Homo sapiens;Homo sapiens, UniProt Q9Y2D1;Q8N1L9 199-275;8-85, |)
T1 sequence 1: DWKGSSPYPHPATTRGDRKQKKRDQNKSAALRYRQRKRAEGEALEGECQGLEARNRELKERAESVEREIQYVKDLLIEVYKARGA
T1 sequence 2: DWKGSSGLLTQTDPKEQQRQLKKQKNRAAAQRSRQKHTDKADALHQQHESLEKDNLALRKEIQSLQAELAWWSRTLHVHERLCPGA

NFE2;NFE2 = molecular target: T2, NFE2;NFE2 (Homo sapiens;Homo sapiens, UniProt Q16621;Q16621 221-337;221-337, |)
T2 sequence 1: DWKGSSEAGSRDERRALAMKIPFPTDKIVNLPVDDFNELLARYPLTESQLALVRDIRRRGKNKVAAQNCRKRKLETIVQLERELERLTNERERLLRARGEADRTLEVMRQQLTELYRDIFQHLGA
T2 sequence 2: T2 sequence 1

NFE2;MAFG = NFE2;MAFG (Homo sapiens;Homo sapiens, UniProt Q16621;O15525 221-337;25-124, |)
NFE2L1;MAFG = NFE2L1;MAFG (Homo sapiens;Homo sapiens, UniProt Q14494;O15525 609-725;25-124, |)
HLF;HLF = molecular target: T3, HLF;HLF (Homo sapiens;Homo sapiens, UniProt Q16534;Q16534 216-293;216-293, |)
T3 sequence 1: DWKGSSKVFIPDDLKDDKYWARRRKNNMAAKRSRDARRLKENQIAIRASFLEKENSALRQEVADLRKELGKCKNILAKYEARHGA
T3 sequence 2: T3 sequence 1

NFIL3;NFIL3 = molecular target: T4, NFIL3;NFIL3 (Homo sapiens;Homo sapiens, UniProt Q16649;Q16649 64-134;64-134, |)
T4 sequence 1: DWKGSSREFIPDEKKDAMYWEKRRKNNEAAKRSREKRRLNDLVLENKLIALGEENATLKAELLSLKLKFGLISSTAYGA
T4 sequence 2: T4 sequence 1

MAFB;FOSL1 = MAFB;FOSL1 (Homo sapiens;Homo sapiens, UniProt Q9Y5Q3;P15407 212-305;96-169, |)
Chain of MAFB;FOSL1 (Q9Y5Q3 other isoform, or with tags, fused parts or gaps |, chain 1 of 2): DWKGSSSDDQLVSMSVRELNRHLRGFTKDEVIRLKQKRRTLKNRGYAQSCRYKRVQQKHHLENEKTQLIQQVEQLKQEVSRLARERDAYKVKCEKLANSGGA
Chain of MAFB;FOSL1 (P15407 other isoform, or with tags, fused parts or gaps |, chain 2 of 2): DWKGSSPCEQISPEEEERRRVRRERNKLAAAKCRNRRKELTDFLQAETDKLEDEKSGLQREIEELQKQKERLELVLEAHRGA

MAFB;ATF5 = MAFB;ATF5 (Homo sapiens;Homo sapiens, UniProt Q9Y5Q3;Q9Y2D1 212-305;199-275, |)
ATF6;ATF6 = ATF6;ATF6 (Homo sapiens;Homo sapiens, UniProt P18850;P18850 297-371;297-371, |)
Chain of ATF6;ATF6 (P18850 other isoform, or with tags, fused parts or gaps |, chain 1 of 2): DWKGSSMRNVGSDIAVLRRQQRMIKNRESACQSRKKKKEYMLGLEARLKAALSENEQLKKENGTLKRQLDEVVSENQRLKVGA
Chain of ATF6;ATF6 (P18850 other isoform, or with tags, fused parts or gaps |, chain 2 of 2): as the sequence (P18850 other isoform, or with tags, fused parts or gaps |, chain 1 of 2) above

CREB3;CREB3 = molecular target: T5, CREB3;CREB3 (Homo sapiens;Homo sapiens, UniProt O43889;O43889 141-221;141-221, |)
T5 sequence 1: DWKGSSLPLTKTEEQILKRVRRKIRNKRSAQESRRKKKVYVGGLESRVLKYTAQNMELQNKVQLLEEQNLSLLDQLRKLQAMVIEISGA
T5 sequence 2: T5 sequence 1

ATF5;ATF6B = ATF5;ATF6B (Homo sapiens;Homo sapiens, UniProt Q9Y2D1;Q99941 199-275;316-391, |)
Chain of ATF5;ATF6B (Q99941 other isoform, or with tags, fused parts or gaps |): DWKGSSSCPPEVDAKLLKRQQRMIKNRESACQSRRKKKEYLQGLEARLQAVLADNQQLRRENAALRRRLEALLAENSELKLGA

ATF5;CREBZF = molecular target: T6, ATF5;CREBZF (Homo sapiens;Homo sapiens, UniProt Q9Y2D1;Q9NS37 199-275;195-272, |)
T6 sequence 1: T1 sequence 1
T6 sequence 2: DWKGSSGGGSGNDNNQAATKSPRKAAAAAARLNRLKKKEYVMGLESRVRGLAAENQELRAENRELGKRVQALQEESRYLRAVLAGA

ATF5;CREB3L3 = molecular target: T7, ATF5;CREB3L3 (Homo sapiens;Homo sapiens, UniProt Q9Y2D1;Q68CJ9 199-275;234-311, |)
T7 sequence 1: T1 sequence 1
T7 sequence 2: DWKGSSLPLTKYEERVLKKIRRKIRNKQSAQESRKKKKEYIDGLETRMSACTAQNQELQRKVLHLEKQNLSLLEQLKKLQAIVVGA

ATF6B;ATF6B = ATF6B;ATF6B (Homo sapiens;Homo sapiens, UniProt Q99941;Q99941 316-391;316-391, |)
Chain of ATF6B;ATF6B (Q99941 other isoform, or with tags, fused parts or gaps |, chain 1 of 2): as the sequence (Q99941 other isoform, or with tags, fused parts or gaps |) above
Chain of ATF6B;ATF6B (Q99941 other isoform, or with tags, fused parts or gaps |, chain 2 of 2): as the sequence (Q99941 other isoform, or with tags, fused parts or gaps |) above

CREB1;CREB1 = molecular target: T8, CREB1;CREB1 (Homo sapiens;Homo sapiens, UniProt P16220;P16220 260-327;260-327, |)
T8 sequence 1: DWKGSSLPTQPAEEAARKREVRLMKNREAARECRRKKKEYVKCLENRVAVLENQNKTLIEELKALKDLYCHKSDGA
T8 sequence 2: T8 sequence 1

MAFG;MAFG = MAFG;MAFG (Homo sapiens;Homo sapiens, UniProt O15525;O15525 25-124;25-124, |)

Row | Sequence | binding signal (ATF5;BATF2) | binding signal (NFE2;NFE2) | binding signal (NFE2;MAFG) | binding signal (NFE2L1;MAFG) | binding signal (HLF;HLF) | binding signal (NFIL3;NFIL3) | binding signal (MAFB;FOSL1) | binding signal (MAFB;ATF5) | binding signal (ATF6;ATF6) | binding signal (CREB3;CREB3) | binding signal (ATF5;ATF6B) | binding signal (ATF5;CREBZF) | binding signal (ATF5;CREB3L3) | binding signal (ATF6B;ATF6B) | binding signal (CREB1;CREB1) | binding signal (MAFG;MAFG)
1 | ATGACGCAAT | 0.0275 relative CSI intensity (max = 1) | 0.0016 relative CSI intensity (max = 1) | 0.00814 relative CSI intensity (max = 1) | 0.00759 relative CSI intensity (max = 1) | 0.245 relative CSI intensity (max = 1) | 0.224 relative CSI intensity (max = 1) | 0.00163 relative CSI intensity (max = 1) | 0.00342 relative CSI intensity (max = 1) | 0.00207 relative CSI intensity (max = 1) | 0.00195 relative CSI intensity (max = 1) | 0.00498 relative CSI intensity (max = 1) | 0.0123 relative CSI intensity (max = 1) |  |  |  | 
2 | CCTGACGTCA | 0.0163 relative CSI intensity (max = 1) |  | 0.00227 relative CSI intensity (max = 1) |  |  | 0.00977 relative CSI intensity (max = 1) | 0.0285 relative CSI intensity (max = 1) | 0.0743 relative CSI intensity (max = 1) | 0.00545 relative CSI intensity (max = 1) | 0.0218 relative CSI intensity (max = 1) | 0.0183 relative CSI intensity (max = 1) | 0.0084 relative CSI intensity (max = 1) | 0.00229 relative CSI intensity (max = 1) | 0.00121 relative CSI intensity (max = 1) | 0.0218 relative CSI intensity (max = 1) | 
3 | ATGATGCAAT | 0.02 relative CSI intensity (max = 1) |  | 0.0058 relative CSI intensity (max = 1) | 0.00579 relative CSI intensity (max = 1) | 0.0587 relative CSI intensity (max = 1) | 0.107 relative CSI intensity (max = 1) | 0.00125 relative CSI intensity (max = 1) | 0.00407 relative CSI intensity (max = 1) |  |  | 0.0122 relative CSI intensity (max = 1) | 0.00335 relative CSI intensity (max = 1) |  |  |  | 0.00357 relative CSI intensity (max = 1)
4 | ATGACGTAAT | 0.174 relative CSI intensity (max = 1) | 0.00452 relative CSI intensity (max = 1) | 0.00855 relative CSI intensity (max = 1) | 0.0021 relative CSI intensity (max = 1) | 0.728 relative CSI intensity (max = 1) | 0.7 relative CSI intensity (max = 1) | 0.00946 relative CSI intensity (max = 1) | 0.0179 relative CSI intensity (max = 1) | 0.0093 relative CSI intensity (max = 1) | 0.0113 relative CSI intensity (max = 1) | 0.0108 relative CSI intensity (max = 1) | 0.0175 relative CSI intensity (max = 1) | 0.00383 relative CSI intensity (max = 1) | 0.00248 relative CSI intensity (max = 1) | 0.00977 relative CSI intensity (max = 1) | 0.0106 relative CSI intensity (max = 1)
5 | ATGACGTCAT | 0.86 relative CSI intensity (max = 1) | 0.112 relative CSI intensity (max = 1) | 0.0346 relative CSI intensity (max = 1) | 0.0138 relative CSI intensity (max = 1) | 0.205 relative CSI intensity (max = 1) | 0.344 relative CSI intensity (max = 1) | 0.196 relative CSI intensity (max = 1) | 0.148 relative CSI intensity (max = 1) | 0.437 relative CSI intensity (max = 1) | 0.325 relative CSI intensity (max = 1) | 1 relative CSI intensity (max = 1) | 1 relative CSI intensity (max = 1) | 1 relative CSI intensity (max = 1) | 0.0846 relative CSI intensity (max = 1) | 0.577 relative CSI intensity (max = 1) | 0.0131 relative CSI intensity (max = 1)
6 | ATGACGGAAT |  |  |  | 0.00175 relative CSI intensity (max = 1) |  | 0.00935 relative CSI intensity (max = 1) |  |  |  |  |  | 0.0025 relative CSI intensity (max = 1) |  |  |  | 0.00454 relative CSI intensity (max = 1)
